Experimental findings from PubChem BioAssay (NCATS) are described below.

A short description of assay [1]: qHTS of pediatric cancer cell lines to identify multiple opportunities for drug repurposing: Primary screen for TC32 cells (AID 1347089). Note: nearly all actives have a fitted effect of over 60% in size. A digest of the protocol: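 qHTS, TC32, 48 h drug treatment, CellTiter-Glo luminescence as a proxy for metabolically active cells; primary top concentration 46 µM (MIPE 11-pt, NPC 8-pt); confirmatory 11-pt.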
A short description of assay [2]: qHTS of pediatric cancer cell lines to identify multiple opportunities for drug repurposing: Primary screen for DAOY cells (AID 1347090). Note: nearly all actives have a fitted effect of over 55% in size. A digest of the protocol: (§1)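 Cell viability, CellTiter-Glo luminescence; 500-1,000 cells/well, 8- or 11-point titration, 48 h compound exposure at 37 degrees C, 5% CO2. Controls: DMSO neutral, bortezomib 2.3 µM final as positive.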

A short description of assay [3]: qHTS of pediatric cancer cell lines to identify multiple opportunities for drug repurposing: Primary screen for SJ-GBM2 cells (AID 1347091). A digest of the protocol: as §1
Assay [4] in a line: qHTS of pediatric cancer cell lines to identify multiple opportunities for drug repurposing: Primary screen for A673 cells (AID 1347092). Note: nearly all actives have a fitted effect of over 45% in size. In a few lines: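 Luminescence from CellTiter-Glo, taken after 15 min at room temperature, served as the proxy for metabolically active cells following 48 h treatment. Both potency and efficacy were taken from curves fitted to the titration data.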

Assay [5] in a line: qHTS of pediatric cancer cell lines to identify multiple opportunities for drug repurposing: Primary screen for SK-N-MC cells (AID 1347093). In a few lines:
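Metabolically active cells were quantified by ATP-dependent luminescence (CellTiter-Glo, 15 min at room temperature) following 48 h treatment. Cells had been plated at 500-1,000 per well and settled for 5 h beforehand.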

A short description of assay [6]: qHTS of pediatric cancer cell lines to identify multiple opportunities for drug repurposing: Primary screen for BT-37 cells (AID 1347094). A digest of the protocol: (§2)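 Luminescence from CellTiter-Glo served as readout of metabolically active cells after 48 h compound exposure. Titrations: MIPE 11-point, from 0.78 nM; NPC 8-point, from 0.59 nM (final). Concentration-response curves came straight from the primary screen.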

The nature of assay [7]: qHTS of pediatric cancer cell lines to identify multiple opportunities for drug repurposing: Primary screen for Saos-2 cells (AID 1347097). Note: nearly all actives have a fitted effect of over 40% in size. In a few lines: as §2
Assay [8] can be described thus: qHTS of pediatric cancer cell lines to identify multiple opportunities for drug repurposing: Primary screen for SK-N-SH cells (AID 1347098). Note: nearly all actives have a fitted effect of over 65% in size. In a few lines: (§3)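 Cells (500-1,000/well) rested 5 h, then received compounds for 48 h; metabolically active cells were measured by CellTiter-Glo luminescence. Final concentrations spanned up to 46 µM (MIPE, 11-point) or 0.59 nM-46 µM (NPC, 8-point) in primary screens, 11-point in follow-ups.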

Assay [9] in a line: qHTS of pediatric cancer cell lines to identify multiple opportunities for drug repurposing: Primary screen for LAN-5 cells (AID 1347100). In a few lines:
as §3

The nature of assay [10]: qHTS of pediatric cancer cell lines to identify multiple opportunities for drug repurposing: Primary screen for OHS-50 cells (AID 1347103). Note: nearly all actives have a fitted effect of over 40% in size. In a few lines:
as §3

A short description of assay [11]: qHTS of pediatric cancer cell lines to identify multiple opportunities for drug repurposing: Primary screen for RD cells (AID 1347104). Note: nearly all actives have a fitted effect of over 55% in size. A digest of the protocol:
as §2

Assay [12] in a line: qHTS of pediatric cancer cell lines to identify multiple opportunities for drug repurposing: Primary screen for NB-EBc1 cells (AID 1347095). A digest of the protocol: as §2
Assay [13] can be described thus: qHTS of pediatric cancer cell lines to identify multiple opportunities for drug repurposing: Primary screen for BT-12 cells (AID 1347101). Note: nearly all actives have a fitted effect of over 25% in size. In a few lines: as §3
Assay [14] is described as follows: qHTS of pediatric cancer cell lines to identify multiple opportunities for drug repurposing: Primary screen for U-2 OS cells (AID 1347096). Note: nearly all actives have a fitted effect of over 50% in size. In a few lines: as §3
Assay [15] can be described thus: qHTS of pediatric cancer cell lines to identify multiple opportunities for drug repurposing: Primary screen for NB1643 cells (AID 1347099). Note: nearly all actives have a fitted effect of over 50% in size. In a few lines:
as §2

The nature of assay [16]: qHTS of pediatric cancer cell lines to identify multiple opportunities for drug repurposing: Primary screen for Rh18 cells (AID 1347102). Note: nearly all actives have a fitted effect of over 65% in size. A digest of the protocol:
as §3

The structures appear in SMILES notation. Records with an inconclusive call do not appear. Calls of active or inactive are those of the source. Calls come from the whole dose curve; as a rule, active = well fitted curve in the direction sought with a large enough effect; inconclusive = small, poorly fitted or top-dose-only effect, or another doubt; inactive = no such curve, though single readings can be large; an effect the other way counts as inactive or inconclusive.
Potency is the fitted concentration of half-maximal effect.

On to `CCN(CC)CCNC(=O)c1ccc2nc(-c3ccccc3)c(-c3ccc(CN4CCC(n5c(=O)[nH]c6ccccc65)CC4)cc3)nc2c1`, for which the Potency in assay [1] is 18.6 µM (active); in assay [2], 23.5 µM (active); in [3] it was 16.6 µM (active); in [4] it was 1.18 µM (active); in assay [5] it was 2.64 µM (active); in [6], 10.9 µM (active). Moreover, the Potency in assay [7] is 6.62 µM (active); in assay [8], 27.1 µM (active); in assay [9], 5.9 µM (active); in assay [10], 3.43 µM (active); in assay [11], 3.32 µM (active).

As for `COc1ccc(F)c(F)c1C(=O)c1cnc(NC2CCN(S(C)(=O)=O)CC2)nc1N`, the Potency was 5.87 µM (active) in assay [1]; 3.72 µM (active) in assay [2]; 0.743 µM (active) in assay [3]; 1.48 µM (active) in assay [4]; 1.87 µM (active) in assay [5]; 3.43 µM (active) in assay [6]. Further, the Potency in assay [12] was 0.296 µM (active); in assay [7], 2.35 µM (active); in assay [8], 2.71 µM (active); in assay [13] it was 3.43 µM (active); in assay [10] it was 3.06 µM (active); in [11] it was 5.26 µM (active).

Take `COc1cc(C)c(Sc2cnc(NC(=O)c3ccc(CNC(C)C(C)C)cc3)s2)cc1C(=O)N1CCN(C(C)=O)CC1` (configuration not stated): the Potency in assay [1] was 7.39 µM (active); in [2], 14.8 µM (active); in [3], 18.7 µM (active); in assay [4], 9.35 µM (active); in assay [5], 2.09 µM (active); in assay [12], 18.7 µM (active). Moreover, the Potency is 12.1 µM (active) in [8]; 2.64 µM (active) in [9]; 24.3 µM (active) in assay [13]; 2.43 µM (active) in assay [10]; 14.8 µM (active) in [11]. Moreover, the Potency entry in [14] and in [7] was “inactive” in each case.

Regarding `CCC1=C[C@@H]2CN(C1)Cc1c([nH]c3ccccc13)[C@@](C(=O)OC)(c1cc3c(cc1OC)N(C)[C@@H]1[C@@](O)(C(=O)OC)[C@H](OC(C)=O)[C@]4(CC)C=CCN5CC[C@]31[C@@H]54)C2`, the Potency in assay [1] is 0.104 µM (active); in [2] it was 0.187 µM (active); in assay [3], 0.0332 µM (active); in assay [4], 0.0093 µM (active); in [5], 0.0083 µM (active); in assay [6] it was 0.0432 µM (active). Moreover, the Potency in assay [7] is 0.0166 µM (active); in assay [15], 0.059 µM (active); in assay [9] it was 0.0093 µM (active); in [13] it was 0.0769 µM (active); in assay [10] it was 0.0432 µM (active); in assay [11], 0.0187 µM (active). Further, the Potency result in assay [14] was “inactive”.

With `N#Cc1c(O)c2c(-c3ccc(-c4ccccc4O)cc3)csc2[nH]c1=O`, the Potency result in [1], in [2], in assay [3], in assay [4], in assay [5] and in [6] was “inactive” in each case. In addition, the Potency result in assay [12], in [7], in assay [9], in assay [13], in assay [16] and in assay [10] was “inactive” in each case. The Potency entry in [11] was “inactive”.

In the case of `CCCCCCCCCC(=O)N[C@@H](Cc1c[nH]c2ccccc12)C(=O)N[C@H](CC(N)=O)C(=O)N[C@@H](CC(=O)O)C(=O)N[C@@H]1C(=O)NCC(=O)N[C@@H](CCCN)C(=O)N[C@@H](CC(=O)O)C(=O)N[C@H](C)C(=O)N[C@@H](CC(=O)O)C(=O)NCC(=O)N[C@H](CO)C(=O)N[C@@H]([C@@H](C)CC(=O)O)C(=O)N[C@@H](CC(=O)c2ccccc2N)C(=O)O[C@@H]1C`, the Potency entry in assay [1], in assay [2], in assay [3], in assay [4], in assay [5] and in assay [6] was “inactive” in each case. The Potency entry in [14], in [7], in assay [8], in assay [15], in assay [9] and in [13] was “inactive” throughout. The Potency entry in assay [16], in assay [10] and in assay [11] was “inactive” throughout.

For `CNc1nccc(-c2cccnc2Oc2cc(C(=O)Nc3cccc(C(F)(F)F)c3)ccc2C)n1`, the Potency entry in [1] is “inactive”. Besides, the Potency was 14.8 µM (active) in [2]; 9.35 µM (active) in assay [3]; 2.96 µM (active) in [4]; 3.72 µM (active) in [5]; 3.32 µM (active) in [12]; 11.8 µM (active) in [14]. Also, the Potency in assay [7] is 16.6 µM (active); in assay [8], 9.61 µM (active); in assay [15], 11.8 µM (active); in [9] it was 16.6 µM (active); in assay [13] it was 19.3 µM (active); in [16], 18.7 µM (active). Further, the results for the Potency in [10] and in assay [11] were 15.3 µM (active) and 8.33 µM (active), respectively.

In the case of `CC(=O)OCCN1C(=O)c2c(C)nc3ccc(S(=O)(=O)N4CCOCC4)cc3c2C1=O`, the Potency entry in assay [1], in [2], in assay [3], in assay [12], in assay [7] and in assay [8] was “inactive” in each case. Moreover, in [16], the Potency entry was “inactive”. In addition, the Potency in [4] was 7.43 µM (active); in assay [5], 20.9 µM (active); in assay [6], 5.44 µM (active); in assay [13], 10.9 µM (active); in assay [10], 24.3 µM (active).

In the case of `COc1cc2c(Oc3ccc(-c4cnc(Nc5ccc(F)cc5)n(C)c4=O)cc3F)ccnc2cc1OCCCN1CCOCC1`, the Potency in assay [1] was 11.7 µM (active); in [2] it was 18.7 µM (active); in [3], 0.526 µM (active); in [4], 5.9 µM (active); in assay [5], 0.833 µM (active); in assay [6], 24.3 µM (active). Moreover, the Potency was 2.09 µM (active) in assay [7]; 15.2 µM (active) in assay [8]; 14.8 µM (active) in assay [15]; 1.18 µM (active) in [9]; 21.7 µM (active) in assay [13]; 2.64 µM (active) in assay [16]. Also, the values for the Potency in assay [10] and in [11] were 0.306 µM (active) and 9.35 µM (active), respectively.

In the case of `CCOc1ccccc1OCCNC(C)Cc1ccc(OC)c(S(N)(=O)=O)c1` (configuration not stated), the Potency result in assay [1], in assay [2], in assay [3], in [4], in [5] and in assay [6] was “inactive” each time. Also, the Potency result in assay [14], in assay [7], in [8], in assay [15], in [13] and in assay [16] was “inactive” each time. For the same molecule, the Potency result in assay [10] and in assay [11] was “inactive” each time.
